# Peg3 prom inh-1 – Peg3 promoter-driven luciferase inhibitors, primary screen, cell-based, HeLa, luciferase luminescence; 360,000 tested, 1.7% active; inhibition, % at 20 µM; HeLa PEG-Prom luciferase reporter, overnight; AID 588405, 2011;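 active = inhibition of at least 50% at 20 µM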
# HIF-2a inh – HIF-2a reporter inhibitors, primary screen, luminescence, 786-0 RCC cells; 786-0 RCC cells HIF-2a reporter, luciferase luminescence, overnight; inhibition, % at 18.8 µM; 360,000 tested, 0.72% active; AID 624352, 2012;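 active = inhibition of the luminescence signal of 40% or more relative to plate controls, in a single-dose primary screen at 18.75 µM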
# Shn3 3UTR inh – reduction of Shn3 3'UTR firefly luciferase signal, primary screen, Schnurri-3 inhibitor project, cell-based, Clone20 osteoblasts, set 2; Clone20 osteoblast Shn3 3'UTR firefly luciferase, 24 h; inhibition, % at 12.5 µM; 360,000 tested, 0.52% active; AID 588674, 2011;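 active = mean inhibition of at least 75% with every replicate also reaching 75%; inconclusive = mean inhibition at least 75% but some replicate below; inactive = mean inhibition below 75%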
# KKLEB tox – cytotoxicity in KKLEB CF airway cells, primary screen, cytotoxicity control for CF NF-kB inhibitor project, cell-based, uHTS, fluorescence assay plates; activity change (cytotoxicity), % at 5 µM; KKLEB CF airway cells viability, ATPlite luminescence, overnight; active compounds read low; cells stimulated with P. aeruginosa culture filtrate; 360,000 tested, 0.36% active; AID 602141, 2011;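 active = corrected activity change at or below -50% at 5 µM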
# MITF TRPM1 inh – inhibitors of MITF-dependent TRPM1 promoter reporter, primary screen, cell-based, SK-MEL-5, single point, luciferase; SK-MEL-5 TRPM1 promoter luciferase, 24 h; inhibition, % at 12.5 µM; 330,000 tested, 0.83% active; AID 488899, 2010;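 active = mean inhibition across replicates of 60% or more, whatever share of single replicates reaches that level; inconclusive = some that reach 60%, reason not given; inactive = mean inhibition across replicates below 60%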
# CF NFkB inh – inhibitors of PAF-induced NF-kB signaling, primary screen, cell-based, GFP fluorescence, uHTS; inhibition, % at 5 µM; 360,000 tested, 0.86% active; KKLEB NF-kB-GFP reporter, GFP fluorescence overnight;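 active = at least 50% inhibition at 5 µM, scaled per plate between neutral and stimulator controls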;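 note: PAF is a Pseudomonas aeruginosa culture filtrate used as stimulus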
# Peg3 prom inh-2 – Peg3 promoter reporter inhibitors, retest, confirmation, cell-based, HeLa, luciferase reporter, single concentration. 1,300 tested, 84% active. HeLa PEG-Prom luciferase reporter, luminescence, overnight. shares compounds with Peg3 prom inh-1. AID 602417, 2012. inhibition, % at 20 µM;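 active = at 20 µM dose, 40% or more inhibition averaged across four replicates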
# A number is an active result; 0 = inactive; ? = inconclusive; - = no result given. An excerpt weighted towards active compounds, which were near 2.8% of everything screened.
SMILES,Peg3 prom inh-1,HIF-2a inh,Shn3 3UTR inh,KKLEB tox,MITF TRPM1 inh,CF NFkB inh,Peg3 prom inh-2
CC1(C(=O)Nc2cccnc2)Cc2c(-c3cccc(C(F)(F)F)c3)ccnc2O1 (stereo not drawn),0,0,0,0,-,0,-
O=C(C[n+]1ccc(-c2cc(C(=O)Nc3cccc(C(F)(F)F)c3)c3ccccc3n2)cc1)c1cccc([N+](=O)[O-])c1,88.8,0,0,0,0,0,61.6
COc1ccc(NS(=O)(=O)c2ccc3ccccc3c2)c2ncccc12,51,0,0,0,0,51,52
CCOc1ccc2nc(NC(=O)c3ccccn3)sc2c1,104,0,0,0,80,0,90
COc1ccccc1C(=O)Nc1nc2ccccc2s1,104.5,85.5,0,-94.9,80.7,0,94.7
Nc1ncnc(Oc2ccccc2F)c1[N+](=O)[O-],0,0,0,0,0,0,-
Cc1cccc(-c2noc(CCCC(=O)N3CCOCC3)n2)c1,0,0,0,0,0,0,-
CC1(C)CC(=O)c2c(O)c(-c3ccccc3)c(=O)n(-c3ccccc3)c2C1,0,0,0,0,0,0,-
N#Cc1ccc(S(=O)(=O)N2CCC(C(=O)Nc3cccc(C(=O)NC4CC4)c3)CC2)cc1,0,0,0,0,0,0,-
COc1ccc(CCn2c(=N)c(C(=O)NC3CCCC3)cc3c(=O)n4cccc(C)c4nc32)cc1,99.2,0,0,0,0,0,63.7
CCC(=O)N(C)C[C@@H]1Oc2ncc(Br)cc2C(=O)N([C@@H](C)CO)C[C@H]1C,0,0,0,0,-,0,-
O=C(Nc1ccc2c(c1)OCCO2)C1c2ccccc2OCC(=O)N1Cc1cccnc1 (stereo not drawn),-,0,-,-,-,-,-
CN1C/C(=C/c2cccnc2)C(=O)/C(=C/c2cccnc2)C1,87.1,0,0,0,100.5,57.4,0
CC(=O)Nc1cccc(-c2ccnc3c2CC(C)(C(=O)Nc2cccc(OC(F)(F)F)c2)O3)c1 (stereo not drawn),63,0,0,0,-,0,61
Oc1ccc(C[C@@H](CN2CCCC2CN2C(=S)NC[C@@H]2Cc2ccccc2)N2C[C@H](Cc3ccccc3)N(CC3CCCCC3)C2=S)cc1 (stereo partly drawn),-,0,-,-,-,-,-
CC(C)(Oc1ccc(Cl)cc1)C(=O)NC1CC1,0,0,0,0,0,0,-
CC(C)c1ccc(NC(=O)C(c2ccc3c(c2)OCO3)N2CCCCC2)cc1 (stereo not drawn),0,0,0,0,-,0,-
COc1ccc(-c2cc(C(F)F)n3ncc(C(=O)n4ccnc4C)c3n2)cc1,55,0,0,0,0,74,95
O=c1c2cc(NC(=S)NCCN3CCCCCC3)ccc2nc2n1CCCCC2,0,0,0,0,0,0,-
C[C@@H](NCCCn1cnc2c(OCc3ccccc3)ncnc21)c1cccc2ccccc12,92,0,0,0,69,0,86
COc1ccc(C[C@H]2CN3C(=NC[C@@H]3Cc3ccc(O)cc3)N2C[C@H](C)NC(=O)c2ccc(C)c(Br)c2)cc1,101,0,0,0,0,0,97
COC(=O)c1ccc2nc(-c3cccc(N)c3)cn2c1,68,0,0,0,0,0,0
O=C(O)c1cccc(N2C(=O)CSC2=S)c1,0,0,0,0,0,0,-
O=S(=O)(c1cccc(F)c1)N1CCN(c2nc(-c3cccnc3)nc3ccccc23)CC1,53.2,0,0,0,0,0,54.7
Oc1ccc(C23CCCC2C2(CCCC2)c2ccc(O)cc2O3)c(O)c1 (stereo not drawn),51,0,0,0,0,0,44
SMILES,Peg3 prom inh-1,HIF-2a inh,Shn3 3UTR inh,KKLEB tox,MITF TRPM1 inh,CF NFkB inh,Peg3 prom inh-2
COc1ccccc1Cc1c(-c2cccc(Cl)c2)nc2ccc(C)cn12,0,0,0,0,-,0,-
COc1cccc(-n2cnnc2SC(C)C(=O)NC2CCCC2)c1 (stereo not drawn),0,0,0,0,0,0,-
O=C(Nc1ccc([N+](=O)[O-])cc1)C(=O)Nc1cccc(C(=O)O)c1,64.2,79.5,85.8,0,-,0,68.4
O=C1[C@H](Cc2ccccc2)NCCCC[C@@H](c2ccc(Cl)cc2)N1Cc1ccc(Cl)cc1,76,0,0,0,0,0,0
COc1cc(/C=C/C(=O)c2c(O)ccc3c(C)cc(=O)oc23)ccc1O,0,0,0,0,0,0,-
CCOC(CNc1ncnc2sc(-c3ccccc3)cc12)OCC,0,0,0,0,0,0,-
COC1=C(Br)C(=O)c2nc(C)ccc2C1=O,107,0,0,0,-,0,100
Brc1ccc(N=Nc2ccc3ccccc3n2)cc1,72.6,62.0,0,-97.5,0,0,67.9
Cc1ccc(CNC(=O)CNC(=O)c2ccc(Br)o2)cc1,0,0,0,0,0,0,-
O=C(CCNC(=O)c1ccc(Br)cc1)NNC(=O)c1ccccc1O,0,0,0,0,0,0,-
O=C1/C(=C/c2ccccc2)CCc2ccc(Cl)nc21,76,0,0,0,0,0,0
CCOc1ccc(C(C(=O)NC2CCCCC2)N(C(=O)Cc2cccs2)c2ccc(-n3cnnn3)c(OC)c2)cc1 (stereo not drawn),0,0,0,0,0,0,-
Cc1ccc2sc(N(CCCN(C)C)C(=O)c3ccc(S(=O)(=O)N(C)C4CCCCC4)cc3)nc2c1C,104.1,0,0,0,77.2,0,100.5
CCN(CC)CCCCNc1ncc2cc(-c3cc(OC)cc(OC)c3)c(NC(=O)NC(C)(C)C)nc2n1,74,0,0,0,73,0,77
CC(C)=CCC/C(C)=C/CNC(=O)C[C@H]1C[C@H](C(=O)N(C(C)C)C(C)C)[C@@]2(C)c3[nH]c4ccc(Cl)cc4c3CCN2C1=O,0,0,0,0,0,0,-
CCN1C=CC(=C2C(=O)c3ccccc3C2=O)C=C1,97,87,?,0,100,0,90
COc1ccc(-n2ncc3c(N(C)C4CCCCC4)ncnc32)cc1,71.4,70.3,0,-79.2,0,0,70.6
COc1cc(OC)cc(C(=O)N[C@H](C(=O)OCC(=O)Nc2cccnc2Cl)C(C)C)c1,0,0,0,0,-,0,-
Cc1ccc(-c2ccccc2[C@@H]2C[C@H]3CN(C)C(=O)[C@]34CCCN24)o1,0,0,0,0,0,0,-
Cc1cc(/C=C2\C(=N)N3N=C(C(C)C)SC3=NC2=O)c(C)n1Cc1ccccc1,0,0,0,0,0,0,-
